# Laboratory results published in PMC7862700, “An all-to-all approach to the identification of sequence-specific readers for epigenetic DNA modifications on cytosine”.
# Experiments:
# Assay in all cases: DAPPL (digital affinity profiling via proximity ligation, sequencing); 10 mM Tris-HCl pH 7.5, 50 mM NaCl, 1 mM DTT, 4% glycerol, room temperature, 30 min; GST-TFs on glutathione beads, 16-mer random dsDNA library, 0.1% formaldehyde crosslink after washing; high values mean tight binding
# Settings in all cases: protein: recombinant; tags: N-terminal GST; dsDNA, one strand shown
# ELK1 = target: T1, ELK1 (Homo sapiens, UniProt P19419 1-428)
# T1 sequence: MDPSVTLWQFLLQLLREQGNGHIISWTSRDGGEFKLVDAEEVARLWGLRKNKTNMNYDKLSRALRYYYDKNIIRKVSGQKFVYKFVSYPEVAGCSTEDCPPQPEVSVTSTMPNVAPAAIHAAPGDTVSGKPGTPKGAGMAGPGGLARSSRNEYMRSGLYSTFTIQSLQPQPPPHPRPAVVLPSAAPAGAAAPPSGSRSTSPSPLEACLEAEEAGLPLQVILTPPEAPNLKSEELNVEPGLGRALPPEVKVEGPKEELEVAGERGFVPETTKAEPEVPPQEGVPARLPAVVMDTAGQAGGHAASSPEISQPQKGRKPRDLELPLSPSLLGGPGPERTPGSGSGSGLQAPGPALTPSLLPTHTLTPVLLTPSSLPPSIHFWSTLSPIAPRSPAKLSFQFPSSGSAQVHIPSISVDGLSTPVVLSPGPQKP
# Method in brief: (§1)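 Pools were built from human transcription factors expressed in yeast as GST fusions, captured on glutathione beads and DNA-barcoded, along with a tag-only sample. Incubation with 200 nmole of a 16-mer random double-stranded DNA library lasted 30 min at room temperature in Tris/NaCl/DTT/glycerol buffer, and was followed by washing, 0.1% formaldehyde crosslinking, proximity ligation, PCR amplification and Illumina NextSeq500 sequencing. Binding signal is the quotient of each hexamer's read frequency for a factor and its frequency for the tag-only sample.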
# GABPA = target: T2, GABPA (Homo sapiens, UniProt Q06546 1-454)
# T2 sequence: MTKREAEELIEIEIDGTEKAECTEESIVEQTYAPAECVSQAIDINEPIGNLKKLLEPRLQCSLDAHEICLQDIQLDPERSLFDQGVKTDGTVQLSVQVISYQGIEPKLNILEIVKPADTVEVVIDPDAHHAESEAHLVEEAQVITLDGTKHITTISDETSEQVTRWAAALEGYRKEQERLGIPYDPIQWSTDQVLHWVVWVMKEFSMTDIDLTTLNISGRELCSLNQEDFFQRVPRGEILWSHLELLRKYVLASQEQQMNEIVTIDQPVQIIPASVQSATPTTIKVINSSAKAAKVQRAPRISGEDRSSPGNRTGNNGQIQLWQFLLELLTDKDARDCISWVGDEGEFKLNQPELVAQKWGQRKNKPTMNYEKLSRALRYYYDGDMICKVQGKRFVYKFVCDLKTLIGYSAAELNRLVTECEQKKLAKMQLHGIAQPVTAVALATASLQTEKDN
# Method in brief: as §1
# ERG = target: T3, ERG (Homo sapiens, UniProt P11308 1-479)
# T3 sequence: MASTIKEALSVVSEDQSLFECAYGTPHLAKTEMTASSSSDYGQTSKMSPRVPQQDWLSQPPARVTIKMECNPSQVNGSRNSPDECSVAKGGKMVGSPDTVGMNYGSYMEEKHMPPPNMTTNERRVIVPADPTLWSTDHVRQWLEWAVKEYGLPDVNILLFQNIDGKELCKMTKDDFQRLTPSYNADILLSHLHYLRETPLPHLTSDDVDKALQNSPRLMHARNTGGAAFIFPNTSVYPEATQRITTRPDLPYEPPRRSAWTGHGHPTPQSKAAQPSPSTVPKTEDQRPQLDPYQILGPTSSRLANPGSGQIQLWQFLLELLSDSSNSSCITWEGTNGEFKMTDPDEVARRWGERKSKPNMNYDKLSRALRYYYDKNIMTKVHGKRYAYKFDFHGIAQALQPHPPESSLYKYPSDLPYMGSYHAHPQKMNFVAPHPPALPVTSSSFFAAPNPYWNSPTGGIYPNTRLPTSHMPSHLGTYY
# Method in brief: as §1
# ELF1 = ELF1 (Homo sapiens, UniProt P32519 1-619)
# ELF1, sequence (P32519 whole entry): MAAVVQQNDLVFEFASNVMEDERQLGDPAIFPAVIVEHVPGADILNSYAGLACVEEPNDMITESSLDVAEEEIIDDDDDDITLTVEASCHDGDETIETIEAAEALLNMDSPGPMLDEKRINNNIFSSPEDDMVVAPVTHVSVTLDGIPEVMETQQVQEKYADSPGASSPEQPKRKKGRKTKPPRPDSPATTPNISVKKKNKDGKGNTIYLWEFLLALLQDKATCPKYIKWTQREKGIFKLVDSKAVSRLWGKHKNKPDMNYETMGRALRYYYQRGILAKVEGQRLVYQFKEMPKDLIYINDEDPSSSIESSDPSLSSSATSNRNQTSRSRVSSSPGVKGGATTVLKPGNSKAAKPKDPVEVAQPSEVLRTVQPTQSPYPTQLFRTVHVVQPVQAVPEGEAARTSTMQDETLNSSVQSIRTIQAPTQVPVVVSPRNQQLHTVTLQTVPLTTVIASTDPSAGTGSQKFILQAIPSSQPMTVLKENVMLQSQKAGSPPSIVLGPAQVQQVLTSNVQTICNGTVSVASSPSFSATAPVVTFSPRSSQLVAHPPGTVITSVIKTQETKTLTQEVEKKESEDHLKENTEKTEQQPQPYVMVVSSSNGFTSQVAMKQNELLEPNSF
# Method in brief: as §1
# EHF = target: T4, EHF (Homo sapiens, UniProt Q9NZC4 1-300)
# T4 sequence: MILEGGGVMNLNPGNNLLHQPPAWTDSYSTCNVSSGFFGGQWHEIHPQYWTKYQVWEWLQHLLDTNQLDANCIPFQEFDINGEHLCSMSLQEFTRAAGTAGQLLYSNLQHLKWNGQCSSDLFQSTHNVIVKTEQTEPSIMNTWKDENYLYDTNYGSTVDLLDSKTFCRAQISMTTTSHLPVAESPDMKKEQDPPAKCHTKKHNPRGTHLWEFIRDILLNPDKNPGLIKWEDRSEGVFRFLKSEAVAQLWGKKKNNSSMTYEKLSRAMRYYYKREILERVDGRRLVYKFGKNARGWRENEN
# Method in brief: as §1
# SPIB = SPIB (Homo sapiens, UniProt Q01892 1-262)
# SPIB, sequence (Q01892 whole entry): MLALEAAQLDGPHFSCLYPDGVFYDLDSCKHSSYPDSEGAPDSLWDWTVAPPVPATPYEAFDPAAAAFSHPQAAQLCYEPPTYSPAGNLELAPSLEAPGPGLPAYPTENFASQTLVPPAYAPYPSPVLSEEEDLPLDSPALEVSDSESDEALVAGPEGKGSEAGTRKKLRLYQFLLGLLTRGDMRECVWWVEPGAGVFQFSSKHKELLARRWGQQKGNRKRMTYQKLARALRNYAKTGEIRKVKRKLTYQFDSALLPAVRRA
# Method in brief: as §1
# FEV = target: T5, FEV (Homo sapiens, UniProt Q99581 1-238)
# T5 sequence: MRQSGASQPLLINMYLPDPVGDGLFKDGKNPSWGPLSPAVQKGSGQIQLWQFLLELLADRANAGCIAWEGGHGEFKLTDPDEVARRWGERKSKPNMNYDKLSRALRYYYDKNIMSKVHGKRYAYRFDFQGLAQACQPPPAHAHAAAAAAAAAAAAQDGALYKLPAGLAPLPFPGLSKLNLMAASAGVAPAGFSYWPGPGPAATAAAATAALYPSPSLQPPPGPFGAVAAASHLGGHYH
# Method in brief: as §1
# ETV5 = ETV5 (Homo sapiens, UniProt P41161 1-510)
# ETV5, sequence (P41161 whole entry): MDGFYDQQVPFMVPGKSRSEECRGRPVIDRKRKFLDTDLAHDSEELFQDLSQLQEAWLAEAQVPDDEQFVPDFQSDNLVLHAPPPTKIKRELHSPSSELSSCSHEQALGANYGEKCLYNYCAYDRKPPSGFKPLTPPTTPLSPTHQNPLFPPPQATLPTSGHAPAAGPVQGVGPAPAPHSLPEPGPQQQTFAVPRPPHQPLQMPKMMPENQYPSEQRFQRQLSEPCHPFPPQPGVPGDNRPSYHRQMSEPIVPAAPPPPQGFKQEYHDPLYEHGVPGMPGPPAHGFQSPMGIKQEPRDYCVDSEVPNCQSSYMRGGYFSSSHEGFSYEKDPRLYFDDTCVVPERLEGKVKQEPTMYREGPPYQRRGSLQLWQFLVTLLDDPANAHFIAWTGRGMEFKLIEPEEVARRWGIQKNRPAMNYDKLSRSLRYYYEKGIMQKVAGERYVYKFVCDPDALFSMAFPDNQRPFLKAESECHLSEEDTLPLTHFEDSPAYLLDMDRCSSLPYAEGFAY
# Method in brief: as §1
# ELF4 = ELF4 (Homo sapiens, UniProt Q99607 1-663)
# ELF4, sequence (Q99607 whole entry): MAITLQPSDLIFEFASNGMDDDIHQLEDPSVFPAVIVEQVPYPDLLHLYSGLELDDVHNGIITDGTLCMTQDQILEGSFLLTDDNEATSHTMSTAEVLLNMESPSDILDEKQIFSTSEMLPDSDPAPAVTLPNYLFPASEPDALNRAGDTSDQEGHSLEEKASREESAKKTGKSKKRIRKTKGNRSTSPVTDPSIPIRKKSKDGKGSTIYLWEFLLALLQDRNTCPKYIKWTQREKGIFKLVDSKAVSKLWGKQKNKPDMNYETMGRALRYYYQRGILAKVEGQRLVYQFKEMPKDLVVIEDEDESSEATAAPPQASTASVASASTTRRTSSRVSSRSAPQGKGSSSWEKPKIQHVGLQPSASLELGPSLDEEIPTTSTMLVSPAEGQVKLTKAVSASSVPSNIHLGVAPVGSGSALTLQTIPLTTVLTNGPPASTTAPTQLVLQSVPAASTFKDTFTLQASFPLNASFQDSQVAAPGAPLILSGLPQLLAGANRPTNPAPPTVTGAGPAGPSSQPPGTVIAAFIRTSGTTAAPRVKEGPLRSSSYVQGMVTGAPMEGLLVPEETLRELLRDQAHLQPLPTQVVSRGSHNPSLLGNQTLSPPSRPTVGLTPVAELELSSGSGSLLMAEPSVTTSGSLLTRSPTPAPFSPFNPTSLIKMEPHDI
# Method in brief: as §1
# ELK4 = target: T6, ELK4 (Homo sapiens, UniProt P28324-2 1-405)
# T6 sequence: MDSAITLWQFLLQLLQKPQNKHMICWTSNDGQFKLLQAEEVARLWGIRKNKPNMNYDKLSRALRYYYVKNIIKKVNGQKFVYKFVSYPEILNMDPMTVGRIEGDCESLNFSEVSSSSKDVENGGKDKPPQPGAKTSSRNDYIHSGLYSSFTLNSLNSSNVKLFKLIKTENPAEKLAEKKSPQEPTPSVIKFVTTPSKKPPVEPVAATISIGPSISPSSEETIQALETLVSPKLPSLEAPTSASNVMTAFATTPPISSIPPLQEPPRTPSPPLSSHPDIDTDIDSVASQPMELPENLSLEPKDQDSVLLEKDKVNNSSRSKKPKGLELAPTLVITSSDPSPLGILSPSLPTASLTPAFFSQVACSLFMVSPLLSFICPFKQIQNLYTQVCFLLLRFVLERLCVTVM
# Method in brief: as §1
sequence,measurement,setting,value
GTACCC,binding signal,ELK1,"1.05 fold enrichment (6-mer frequency, TF over GST control)"
same,binding signal,GABPA,"1.07 fold enrichment (6-mer frequency, TF over GST control)"
same,binding signal,ERG,"1.05 fold enrichment (6-mer frequency, TF over GST control)"
same,binding signal,ELF1,"1.12 fold enrichment (6-mer frequency, TF over GST control)"
same,binding signal,EHF,"1.16 fold enrichment (6-mer frequency, TF over GST control)"
same,binding signal,SPIB,"1.07 fold enrichment (6-mer frequency, TF over GST control)"
same,binding signal,FEV,"1.05 fold enrichment (6-mer frequency, TF over GST control)"
same,binding signal,ETV5,"1.17 fold enrichment (6-mer frequency, TF over GST control)"
same,binding signal,ELF4,"1.06 fold enrichment (6-mer frequency, TF over GST control)"
same,binding signal,ELK4,"1.17 fold enrichment (6-mer frequency, TF over GST control)"
